A short description of test [1]: compounds binding Alexa647 anti-His antibody – biochemical, small-molecule microarray, 635 nm fluorescence, artefact control for SMM control protein annotation, primary screen (AID 1128).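 Note: score merges feature fluorescence with signal-to-noise for each printed compound spot.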 The settings on record: higher = more signal.
The subject of test [2] is Human papillomavirus type 1a E7 protein (residues 1-88). Briefly: HPV1a E7 small-molecule binders, primary screen, biochemical, small-molecule microarray, residues 1-88, 635 nm (AID 1129). The conditions noted are these: small-molecule microarray binding, fluorescence 635 nm; higher = more signal.
Test [3] has as its target Focal adhesion kinase 1 (Homo sapiens) (UniProt Q05397). Put plainly: PTK2 protein binding on printed compound slides – biochemical, small-molecule microarray, 635/667 nm fluorescence, BSA, DTT, primary screen (AID 1130).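 Note: composite of spot emission at 667 nm and signal to noise over triplicate slides.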 The conditions noted are these: 635 nm fluorescence, higher = more signal.
In test [4] the test system is Fibrinogen (Alexa647-labelled). Put plainly: Alexa647-fibrinogen binding to printed small molecules – biochemical, small-molecule microarray, 635/667 nm fluorescence, artefact control for SMM control-protein annotation, profiling panel (AID 1131).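 Note: z-score merges 667 nm fluorescence with per-spot signal-to-noise over triplicate slides.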 The settings on record: fibrinogen-A647 binding fluorescence, higher = more signal.
For test [5], the target named is Follistatin (Homo sapiens) (UniProt P19883). Briefly: FST protein binding to printed compounds – biochemical, small-molecule microarray, 635/667 nm fluorescence, primary screen (AID 1132). The conditions noted are these: 635 nm fluorescence, higher = more signal.
Sequence of Follistatin (Homo sapiens) (P19883 whole entry, looked up): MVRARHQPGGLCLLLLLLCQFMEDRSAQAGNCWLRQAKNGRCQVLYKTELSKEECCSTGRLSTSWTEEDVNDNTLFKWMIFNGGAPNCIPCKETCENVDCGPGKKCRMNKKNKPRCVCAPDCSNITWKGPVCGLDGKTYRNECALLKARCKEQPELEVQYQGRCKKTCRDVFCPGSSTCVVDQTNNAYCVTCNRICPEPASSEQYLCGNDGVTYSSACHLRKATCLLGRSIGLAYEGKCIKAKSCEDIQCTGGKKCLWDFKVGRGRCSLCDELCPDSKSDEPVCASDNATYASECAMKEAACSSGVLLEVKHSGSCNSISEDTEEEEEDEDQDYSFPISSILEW
Test [6] addresses Fibroblast growth factor 2 (Homo sapiens) (UniProt P09038). Put plainly: basic fibroblast growth factor binding to printed compounds – biochemical, small-molecule microarray, 635/667 nm fluorescence, primary screen (AID 1133). The conditions noted are these: FGF2, fluorescence 635/667, higher = more signal.
A short description of test [7]: JC-1 mitochondrial potential readout, lung cancer cells – cell-based, A549, JC-1 fluorescence, basal, 24 h, 100 nL, profiling panel (AID 1138).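 Note: A549 lung adenocarcinoma cells under basal conditions with no added stimulus; test concentration not given here.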 The conditions noted are these: higher = more signal.
The next test concerns Lefty1. Briefly: Lefty1 protein binding to printed compounds – biochemical, small-molecule microarray, 635/667 nm fluorescence, primary screen (AID 1139). The settings on record: fluorescence 635/667, higher = more signal.
Test [8] concerns wheat germ agglutinin (Triticum aestivum), Alexa647-labelled. Put plainly: Alexa647-WGA lectin binding to printed small molecules – biochemical, small-molecule microarray, 635/667 nm fluorescence, artefact control for SMM control-protein annotation, profiling panel (AID 1140).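 Note: score merges 667 nm feature emission with signal to noise over triplicate slides.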 The settings on record: WGA-A647 binding, 635 nm fluorescence, higher = more signal.
For test [9], the target named is Luciferin 4-monooxygenase (Photinus pyralis) (UniProt P08659). Briefly: inhibition of purified Photinus pyralis luciferase – biochemical, luminescence, purified enzyme, 2006 set, primary screen (AID 1141).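 Note: cell-free assay with purified firefly luciferase at 100 ng per well in PBS; test concentration not given here.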 The conditions noted are these: purified firefly luciferase, SteadyGlo luminescence, 30 min; higher = more signal, called active from +8 up or from −8 down.
Sequence of Luciferin 4-monooxygenase (Photinus pyralis) (P08659 whole entry, looked up): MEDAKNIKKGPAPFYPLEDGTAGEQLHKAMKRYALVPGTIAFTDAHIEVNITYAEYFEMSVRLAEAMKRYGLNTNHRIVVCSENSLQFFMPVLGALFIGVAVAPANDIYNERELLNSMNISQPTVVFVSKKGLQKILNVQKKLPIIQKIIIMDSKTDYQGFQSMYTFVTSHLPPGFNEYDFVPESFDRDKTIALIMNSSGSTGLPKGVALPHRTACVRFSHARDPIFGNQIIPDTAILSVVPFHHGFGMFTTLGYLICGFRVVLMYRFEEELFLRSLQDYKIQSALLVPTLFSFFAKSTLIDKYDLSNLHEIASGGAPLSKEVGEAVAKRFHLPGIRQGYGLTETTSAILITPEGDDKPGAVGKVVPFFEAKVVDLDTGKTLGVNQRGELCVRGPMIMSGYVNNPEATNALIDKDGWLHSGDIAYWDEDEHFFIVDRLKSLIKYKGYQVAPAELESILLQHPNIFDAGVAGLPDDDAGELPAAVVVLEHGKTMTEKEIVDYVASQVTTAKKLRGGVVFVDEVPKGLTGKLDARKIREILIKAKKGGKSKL
Test [10] relates to Wnt5a (protein binding on small-molecule microarray). Briefly: small molecules binding Wnt5a protein – biophysical, small-molecule microarray, 635/667 nm fluorescence, primary screen (AID 1142).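 Note: fluorescence read at 667 nm with signal to noise per printed feature.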 The settings on record: 635 nm fluorescence, higher = more signal.
Test [11] is described as follows: ATP-based viability of Huh7 replicon cells – cell-based, CellTiter-Glo luminescence, basal, 48 h, cytotoxicity control for HCV replication inhibitor project, primary screen (AID 1143).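 Note: Huh7 hepatoma cells carrying a hepatitis C replication reporter with no stimulus; test concentration not given here.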 The conditions noted are these: higher = more signal, called active from +8 up or from −8 down.
Test [12] is described as follows: Pseudomonas biofilm growth suppression – PAO1 strain, BacTiter-Glo luminescence, LB-PBS, primary screen (AID 1144). The settings on record: P. aeruginosa PAO1 biofilm, 12 h, higher = more signal.
Test [13] is described as follows: basal CRE-LacZ reporter activity in PC12 – cell-based, unstimulated, primary screen (AID 1145). The conditions noted are these: no forskolin, luminescence, 4.5 h, higher = more signal, called active from +8 up or from −8 down.
Test [14] can be described thus: forskolin-driven CRE-LacZ activity in PC12 – cell-based, CRE-LacZ reporter, forskolin-stimulated, primary screen (AID 1146).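 Note: PC12 cells with 6xCRE LacZ reporter stimulated by forskolin 10 µM; beta-galactosidase reporter signal reflecting CREB driven transcription.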 The conditions noted are these: luminescence, 4.5 h, higher = more signal, called active from +8 up or from −8 down.
Test [15] deals with Streptavidin (Streptomyces avidinii) (UniProt P22629). Put plainly: compounds binding control protein streptavidin – biophysical, small-molecule microarray, 635/667 nm fluorescence, artefact control for SMM compound annotation, primary screen (AID 1147).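 Note: signal reflects streptavidin binding to arrayed compounds as a control protein.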 The settings on record: higher = more signal.
Sequence of Streptavidin (Streptomyces avidinii) (P22629 whole entry, looked up): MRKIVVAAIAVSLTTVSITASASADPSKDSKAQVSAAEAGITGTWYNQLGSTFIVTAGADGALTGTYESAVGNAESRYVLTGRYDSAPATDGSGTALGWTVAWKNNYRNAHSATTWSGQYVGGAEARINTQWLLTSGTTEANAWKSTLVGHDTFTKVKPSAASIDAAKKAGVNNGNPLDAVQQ
Test [16] in a line: probe aInhba binding on compound microarray – biochemical, small-molecule microarray, 635/667 nm fluorescence, primary screen (AID 1148).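 Note: score merges 667nm spot fluorescence with signal-to-noise for antibody binding to printed compounds.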 The conditions noted are these: higher = more signal.
The target of test [17] is Torsin-1A (Homo sapiens) (UniProt O14656). Briefly: TOR1A wild-type binding on microarray – cell lysate, small-molecule microarray, lysate, 635/667 nm, primary screen (AID 1149). The settings on record: COS7 hTOR1A-WT lysate, 635 nm fluorescence, higher = more signal.
Sequence of Torsin-1A (Homo sapiens) (O14656 whole entry, looked up): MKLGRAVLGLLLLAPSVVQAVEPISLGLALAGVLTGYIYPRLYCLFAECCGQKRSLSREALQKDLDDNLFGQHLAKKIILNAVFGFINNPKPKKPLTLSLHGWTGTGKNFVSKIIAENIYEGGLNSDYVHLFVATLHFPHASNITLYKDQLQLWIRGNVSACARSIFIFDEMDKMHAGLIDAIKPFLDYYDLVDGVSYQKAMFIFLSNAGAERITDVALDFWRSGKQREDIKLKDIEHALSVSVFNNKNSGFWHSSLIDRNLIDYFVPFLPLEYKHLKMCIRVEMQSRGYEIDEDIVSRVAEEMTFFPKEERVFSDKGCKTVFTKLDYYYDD
Test [18] shares this target. Briefly: torsin A mutant lysate binding on microarrays – cell lysate, small-molecule microarray, COS7 lysate, 635/667 nm fluorescence, primary screen (AID 1150).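 Note: score pools 667 nm emission and signal to noise measuring lysate protein binding.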 The settings on record: COS7 hTOR1A mutant lysate, 635 nm fluorescence, higher = more signal.
Test [19] has as its system Sonic hedgehog protein (Shh). Briefly: Sonic hedgehog microarray binding compounds – biochemical, small-molecule microarray, 635/667 nm fluorescence, primary screen (AID 1151).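 Note: Shh protein binding to compounds spotted on small-molecule microarray slides; score combines spot fluorescence intensity with signal-to-noise across triplicate slides.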 The settings on record: 635 nm fluorescence, higher = more signal.

From PubChem BioAssay come the findings set out here.

The source made the active and inactive calls. Unless noted, the rule behind the calls is not given here.

Sequence of Fibroblast growth factor 2 (Homo sapiens) (P09038 whole entry, looked up): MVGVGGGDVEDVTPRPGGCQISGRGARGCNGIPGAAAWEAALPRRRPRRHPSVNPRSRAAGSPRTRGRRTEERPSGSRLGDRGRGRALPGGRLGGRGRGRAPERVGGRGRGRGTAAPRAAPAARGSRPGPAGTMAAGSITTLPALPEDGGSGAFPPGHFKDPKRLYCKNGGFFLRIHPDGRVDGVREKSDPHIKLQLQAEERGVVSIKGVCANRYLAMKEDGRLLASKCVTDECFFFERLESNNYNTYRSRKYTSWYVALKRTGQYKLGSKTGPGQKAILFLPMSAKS
Sequence of Focal adhesion kinase 1 (Homo sapiens) (Q05397 whole entry, looked up): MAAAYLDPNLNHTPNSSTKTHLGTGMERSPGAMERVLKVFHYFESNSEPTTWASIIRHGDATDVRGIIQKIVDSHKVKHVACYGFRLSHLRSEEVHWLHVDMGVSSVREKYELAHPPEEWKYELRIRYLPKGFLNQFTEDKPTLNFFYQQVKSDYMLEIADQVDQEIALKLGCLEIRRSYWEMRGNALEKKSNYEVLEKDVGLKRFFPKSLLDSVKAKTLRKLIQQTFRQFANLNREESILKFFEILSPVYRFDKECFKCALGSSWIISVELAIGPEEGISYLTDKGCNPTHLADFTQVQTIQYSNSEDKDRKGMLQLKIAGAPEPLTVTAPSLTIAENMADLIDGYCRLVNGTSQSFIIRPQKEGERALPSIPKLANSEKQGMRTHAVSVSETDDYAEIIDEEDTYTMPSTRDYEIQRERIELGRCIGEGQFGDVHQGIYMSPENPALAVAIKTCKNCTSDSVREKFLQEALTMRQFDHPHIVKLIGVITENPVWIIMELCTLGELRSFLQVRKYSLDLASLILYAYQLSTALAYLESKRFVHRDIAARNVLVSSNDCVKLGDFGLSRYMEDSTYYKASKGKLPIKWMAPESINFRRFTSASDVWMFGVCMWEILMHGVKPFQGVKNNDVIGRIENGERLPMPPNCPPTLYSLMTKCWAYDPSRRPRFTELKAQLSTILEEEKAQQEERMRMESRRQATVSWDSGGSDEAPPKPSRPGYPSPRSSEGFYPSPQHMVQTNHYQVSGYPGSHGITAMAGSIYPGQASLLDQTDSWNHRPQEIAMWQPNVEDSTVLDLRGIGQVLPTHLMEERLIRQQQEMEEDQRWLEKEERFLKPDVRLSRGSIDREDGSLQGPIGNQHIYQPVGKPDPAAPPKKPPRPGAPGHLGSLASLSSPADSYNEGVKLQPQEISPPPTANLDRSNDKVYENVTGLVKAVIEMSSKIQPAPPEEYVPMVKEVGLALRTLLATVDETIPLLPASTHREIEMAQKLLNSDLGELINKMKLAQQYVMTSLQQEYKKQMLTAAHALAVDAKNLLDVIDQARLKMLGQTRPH

As for `C=C(C)[C@@H]1CC=C(C(O)C2C=CC3C(=O)N(C)C(=O)C3N2Nc2ccccc2)CC1` (stereo not given in full), the composite z-score was -0.243 in test [1]; 1.17 in test [2]; 0.427 in test [3]; 0.262 in test [4]; 1.38 in test [5]; 1.12 in [6]. In addition, the composite z-score came to 0.987 in the test on Lefty1; 1.18 in test [8]; 0.297 in [10]; 0.178 in test [15]; 0.0013 in test [16]; 0.425 with Torsin-1A (Homo sapiens) [17]. The composite z-score in the test with Torsin-1A (Homo sapiens) [18] was 0.385; in [19], 1.89. In addition, the z-score in test [7] was 0.54; in test [9], 0.485 (inactive); in test [11] it was 0.435 (inactive); in [12], -0.309 (inactive); in [13], 0.626 (inactive); in test [14], 1.26 (inactive).
Take `C=CCOC(=O)[C@H]1[C@@H]2C(=O)O[C@@H](c3ccccc3)[C@@H](c3ccccc3)N2[C@@H](c2ccc(OCCOC(=O)[C@@H]3C[C@@H]4C(=O)N[C@@H](CCCCNC(C)=O)C(=O)N4[C@@H]3c3ccc(O)cc3)cc2)[C@]12C(=O)Nc1ccccc12`: the composite z-score worked out at 3.17 in test [1]; 1.22 in test [2]; 1.14 in [3]; 0.76 in test [4]; 1.25 in [5]; 1.49 in test [6]. Also, the composite z-score was 1.23 in the test on Lefty1; 0.8 in test [8]; 0.39 in [10]; -0.0038 in test [15]; 0.095 in test [16]; 0.665 in the test with Torsin-1A (Homo sapiens) [17]. Moreover, the figures for the composite z-score (in the test with Torsin-1A (Homo sapiens) [18]; in [19]) were 0.505 and 2.05, respectively. The z-score in [7] was -1.55; in test [9] it was -0.907 (inactive); in test [11] it was -0.0424 (inactive); in test [12], -0.122 (inactive); in [13], -0.126 (inactive); in test [14], -0.464 (inactive).
For `CCCCCN1CC=CC23O[C@@H]4C=CCCOC(=O)C4[C@H]2C(=O)N(CCCCCO)[C@@H]3C1=O` (stereo not given in full), the composite z-score in test [1] was 0.587; in test [2] it was 0.0287; in test [3], -0.383; in test [4] it was 0.302; in [5], -1.03; in test [6], -0.347. The composite z-score with Lefty1 is -0.582; in test [8], 0.796; in test [10], -0.619; in test [15], -0.729; in test [16], -0.157; in the test with Torsin-1A (Homo sapiens) [17] it was 1.82. Also, the composite z-score with Torsin-1A (Homo sapiens) [18] stood at 0.843; in test [19] it was 0.225. The z-score in [7] was 1.4; in test [9], 0.0192 (inactive); in [11] it was 0.477 (inactive); in test [12] it was -0.978 (inactive); in test [13], -0.895 (inactive); in test [14], -0.443 (inactive).
As for `O=C1[C@@]23C=C(Br)[C@H](C[C@@H]2CCOC3)[C@@]12CO2`, the composite z-score in [1] was 0.477; in [2], 0.235; in test [3], -0.176; in test [4], 0.332; in [5], 0.327; in test [6], 0.469. Further, the composite z-score in the test on Lefty1 is 0.406; in test [8], 0.128; in test [10] it was -0.0248; in test [15], 0.365; in [16], 0.0792; with Torsin-1A (Homo sapiens) [17], 0.441. Also, the composite z-score with Torsin-1A (Homo sapiens) [18] stood at 0.219; in test [19] it was 0.534. For the same molecule, the z-score was 1.23 in test [7]; -0.54 (inactive) in test [9]; 0.35 (inactive) in test [11]; 0.725 (inactive) in test [12]; 0.221 (inactive) in test [13]; 0.767 (inactive) in [14].
`CCCCCCc1nc(-c2cc(C)c(OC)c(C)c2)cc2c1[Si](C(C)C)(C(C)C)OC2`: the composite z-score in test [1] was -0.164; in [2], 0.103; in test [3], 0.0497; in test [4], -0.419; in test [5] it was 0.578; in test [6] it was -0.143. Also, the composite z-score with Lefty1 was 0.275; in [8], -0.239; in [10] it was -0.227; in [15], 0.0643; in test [16], 0.131; with Torsin-1A (Homo sapiens) [17], -0.646. Also, the composite z-score in the test with Torsin-1A (Homo sapiens) [18] is -0.384; in test [19], 0.985. For the same molecule, the z-score in test [7] was -0.693; in test [9], 1 (inactive); in test [11] it was -2.72 (inactive); in [12], -0.661 (inactive); in test [13] it was -0.0989 (inactive); in [14], 0.0738 (inactive).
